PAFAH1B3 FP inh – PAFAH1B3 enzyme inhibitors, primary screen, biochemical, fluorescence polarization, human; Platelet-activating factor acetylhydrolase IB subunit alpha1 (Homo sapiens), Q15102; recombinant PAFAH1B3, FP-rhodamine probe; inhibition, % at 3.39 µM; 340,000 tested, 0.28% active;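 active = inhibition above the screen-wide average of all tested compounds plus 3 SD, cut at about 25% in these data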;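 note: 0% = enzyme with DMSO only and 100% = wells lacking PAFAH1B3 protein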
PAFAH2 FP inh – PAFAH2 enzyme inhibitors, primary screen, biochemical, fluorescence polarization, human; 340,000 tested, 0.99% active; inhibition, % at 3.39 µM; recombinant PAFAH2, FP-rhodamine activity probe;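 active = inhibition above the mean over all tested compounds plus 3 SD, cut at about 30% in these data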;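 note: inhibitors block probe labeling of enzyme so polarization drops; 0% = enzyme with DMSO and 100% = wells lacking PAFAH2 protein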
PAFAH1B2 inh – PAFAH1B2 enzyme inhibitors, primary screen, biochemical, fluorescence polarization, human. Platelet-activating factor acetylhydrolase IB subunit alpha2 (Homo sapiens), P68402. recombinant PAFAH1B2, FP-rhodamine activity probe. inhibition, % at 3.39 µM. 340,000 tested, 1.2% active. AID 492953, 2010;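 active = inhibition above the mean of all tested compounds plus 3 SD, cut at about 24% in these data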;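 note: 0% = enzyme with DMSO and 100% = wells lacking PAFAH1B2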
HTRA1 inhibitor – HTRA1 serine protease inhibitors, primary screen, biochemical, fluorescence polarization, HTS; Q92743; recombinant HTRA1, FP-rhodamine activity-based probe; inhibition, % at 5.96 µM; 340,000 tested, 0.5% active; in the data active = inhibition above about 36%;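 note: 0% = enzyme with DMSO and 100% = wells lacking enzyme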
pPAFAH FP inh – pPAFAH enzyme inhibitors, primary screen, biochemical, fluorescence polarization, human | 330,000 tested, 1.5% active | Platelet-activating factor acetylhydrolase (Homo sapiens), Q13093 | inhibition, % at 3.39 µM | recombinant pPAFAH, FP-rhodamine probe fluorescence polarization;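 active = inhibition above the mean inhibition across the screen plus 3 SD, cut at about 25% in these data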;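 note: inhibitors block binding of the rhodamine activity-based probe so polarization drops; 0% = enzyme with DMSO and 100% = wells lacking pPAFAH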
DAGLB inhibitor – DAGLB lipase inhibitors, primary screen, biochemical, fluorescence, HTS | Diacylglycerol lipase-beta (Homo sapiens), Q8NCG7 | HEK293T DAGLB membrane lysate, EnzChek fluorogenic substrate | inhibition, % at 5.17 µM | 340,000 tested, 0.059% active | AID 504411, 2011; in the data active = inhibition above about 34%;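 note: 0% = enzyme with vehicle and 100% = wells lacking enzyme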
Target sequence (Q8NCG7 whole entry, looked up): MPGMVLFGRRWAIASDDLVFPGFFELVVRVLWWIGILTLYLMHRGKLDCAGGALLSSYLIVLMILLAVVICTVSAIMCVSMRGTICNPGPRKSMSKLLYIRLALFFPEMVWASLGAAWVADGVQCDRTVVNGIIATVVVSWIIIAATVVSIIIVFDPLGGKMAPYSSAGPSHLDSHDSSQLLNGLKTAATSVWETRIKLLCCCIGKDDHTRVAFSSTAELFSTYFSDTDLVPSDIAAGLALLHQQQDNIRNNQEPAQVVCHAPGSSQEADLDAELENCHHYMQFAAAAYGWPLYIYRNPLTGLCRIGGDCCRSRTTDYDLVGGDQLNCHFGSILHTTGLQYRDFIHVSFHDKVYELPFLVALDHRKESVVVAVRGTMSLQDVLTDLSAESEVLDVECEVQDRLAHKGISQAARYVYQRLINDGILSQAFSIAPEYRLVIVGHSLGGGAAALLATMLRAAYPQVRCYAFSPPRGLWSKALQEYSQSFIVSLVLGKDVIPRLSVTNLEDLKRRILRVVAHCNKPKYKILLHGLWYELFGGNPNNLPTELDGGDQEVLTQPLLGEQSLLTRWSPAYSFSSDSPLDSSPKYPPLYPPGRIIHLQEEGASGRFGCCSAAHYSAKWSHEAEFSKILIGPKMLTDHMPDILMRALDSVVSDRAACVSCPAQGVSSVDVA
Numbers without * were called inactive; · = not tested or not shown. Rows were chosen to be rich in hits. Some 2.8% of all compounds tested hit in one or more screens of this group.

SMILES	PAFAH1B3 FP inh	PAFAH2 FP inh	PAFAH1B2 inh	HTRA1 inhibitor	pPAFAH FP inh	DAGLB inhibitor
CCCNC(=O)c1ccc2c(=O)c(O)c(-c3cccc(Br)c3)[nH]c2c1	17	-20	19	9	28*	10
Cc1ccc(C)c(NC(=O)COC(=O)c2ccc(S(=O)(=O)N3CCCC3)cc2)c1	·	·	·	2	·	2
COc1cccc(NC(=O)C2CCCN(S(C)(=O)=O)C2)c1 (stereo not drawn)	-7	-7	0	5	4	-1
CN(c1cccc(NC(=O)c2ccc(Cl)c(S(=O)(=O)N3CCOCC3)c2)c1)S(C)(=O)=O	11	0	-2	1	·	0
Cn1nc(-c2ccccn2)nc2c(=O)n(C)c(=O)nc1-2	68*	59*	32*	28	12	-24
COc1ccc(NS(=O)(=O)c2ccc3c(c2)N(C(C)=O)CCS3)cc1	5	7	2	-3	4	1
O=C(c1ccccc1F)N1CCN(Cc2cccc(Cl)c2)CC1	3	6	4	6	29*	-1
CCCCCCCCOc1ccc(C2OC34CCCCC3C(C#N)(C#N)C2(C#N)C(=N)O4)cc1 (stereo not drawn)	22	34*	27*	22	30*	-4
CN(CC(=O)Nc1ccc(Cl)c(C(F)(F)F)c1)C(=O)CCCNC(=O)c1ccc(Cl)cc1	3	1	53*	-27	31*	-2
Cc1ccc(NS(=O)(=O)c2ccc(CCC(=O)O)cc2)cc1	2	10	12	1	34*	1
CCOC(=O)N1CCN(C(=O)CN2C(=O)NC(c3ccccc3)(c3ccccc3)C2=O)CC1	3	0	3	-6	0	1
O=C1c2cc(CO)cc(O)c2C(=O)c2c(O[C@@H]3OC(CO)[C@@H](O)[C@@H](O)[C@@H]3O)cccc21 (stereo partly drawn)	9	-2	1	-2	2	-2
NC1=C(Cl)C(=O)c2ccc(S(N)(=O)=O)cc2C1=O	69*	48*	25*	11	·	-7
O=C(CCC(=O)NNC(=O)COc1ccc(Br)cc1Br)NCc1ccccc1	·	·	·	·	27*	·
CCOc1ccc(NS(=O)(=O)c2ccc(OC)c(NC(=O)c3ccc4c(c3)OCCO4)c2)cc1	-3	-11	-5	-71	27*	1
O=S(=O)(Nc1ccc(Cl)cc1)c1ccc2c(c1)CCO2	-5	0	20	-7	32*	-6
COc1ccc(C2=NN(c3nc(-c4ccccc4)c(CC(=O)O)s3)C(c3ccco3)C2)cc1 (stereo not drawn)	-7	3	-3	-32	30*	4
O=C(CSc1nnc(CNC(=O)c2cccc(C(F)(F)F)c2)o1)NC1CCCCC1	13	0	7	1	4	1
O=C1CSC(=S)N1Cc1ccccc1	·	·	·	-22	·	-1
c1ccc(C(c2ccccc2)c2ccn[nH]2)cc1	2	3	27*	-1	2	-4
O=C(Nc1cc([N+](=O)[O-])ccc1O)c1cccc(C(=O)Nc2cc([N+](=O)[O-])ccc2O)c1	34*	33*	15	3	15	4
COc1ccccc1C(C)NC(=O)c1ccc(NC(=O)CC2SC(N3CCCC3)=NC2=O)cc1 (stereo not drawn)	0	-2	-2	5	-2	0
COc1cc(C2(c3ccc(O)c(OC)c3)C(=O)Nc3c(Br)cc(Br)cc32)ccc1O	7	6	25*	21	1	-1
CC(=O)Nc1ccc(OCC(=O)NCc2ccccc2)cc1	-4	-6	-7	8	-2	0
CCC1=NN(C(=O)c2ccccc2Br)C(O)(c2ccc(Br)cc2)C1 (stereo not drawn)	14	-8	1	1	4	-3
CCOc1ncccc1C(=O)OCC(=O)Nc1ccc(-c2nc3ccc(C)cc3s2)cc1	-3	18	0	-8	25*	-1
C=CCn1c(-c2cccn(Cc3ccc(Cl)cc3)c2=O)n[nH]c1=S	4	0	33*	-2	4	-2
CN(CC(=O)Nc1ccc(N2CCOCC2)cc1)C(=O)c1cccc(Cl)c1Cl	9	0	6	16	-4	0

Compound activity (PubChem)
